Assays:
Conditions in all cases: 10 µM; exposure time: 3 h pre-incubation + 3 h imaging
[1] = test system: Danio rerio larvae (5 dpf); experiment: 1-h baseline activity (% time moving, periods 1-6) minus DMSO control (percentage points); higher = more locomotor activity than DMSO larvae
In short: (§1)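 Wild-type 5 dpf zebrafish larvae were exposed to compounds at 10 µM final for 3 h before and 3 h during imaging at 28.5 °C. Larvae were imaged every 6 s and tracked by Z-LaP Tracker. Detections below 0.5 probability and larvae moving under 1% of the time were excluded. Each behavioural measure is the group mean (n = 48) minus the DMSO control mean (n = 844), in percentage points.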

[2] = test system: Danio rerio larvae (5 dpf); experiment: excitability (activity period 17 minus period 16, 1-s interval sound) minus DMSO control (percentage points); higher = more acoustic excitability than DMSO larvae
In short: as §1

[3] = test system: Danio rerio larvae (5 dpf); experiment: combined optomotor response (time in upper well half, down vs up moving lines, periods 7-14) minus DMSO control (percentage points); higher = stronger optomotor response than DMSO larvae

Structure (SMILES) | 1-h baseline activity [1] | excitability [2] | combined optomotor response [3]
CCCCC1=NC2(CCCC2)C(=O)N1Cc1ccc(-c2ccccc2-c2nnn[nH]2)cc1 [Irbesartan] | 1.48 | -0.258 | -4.91
CN(CCOc1ccc(NS(C)(=O)=O)cc1)CCc1ccc(NS(C)(=O)=O)cc1 [Dofetilide] | – | 6.73 | –
CCCCC(=O)N(Cc1ccc(-c2ccccc2-c2nnn[nH]2)cc1)[C@H](C(=O)O)C(C)C [Valsartan] | 3.3 | -1.67 | 7.07
C=C1[C@H](CO)[C@@H](O)C[C@@H]1n1cnc2c(=O)[nH]c(N)nc21 [Entecavir] | – | -0.589 | 3.44

Reference: the supplement of paper PMC9950053
